Records with an inconclusive call do not appear. Unmarked numbers belong to inactive results. Activity calls are given as the source filed them. Calls follow the shape of the dose curve; as a rule, active = well fitted cell-killing curve with a large enough effect in the repeat runs; inconclusive = weak or mixed curves, or effect the other way; inactive = flat fitted curve, though single readings scatter.
Assay: Human pregnane X receptor (PXR) small molecule agonists, qHTS cell viability counter screen (AID 1346977); also: nearly all actives have a fitted effect of over 50% in size
Settings: PXR-Luc HepG2 viability, CellTiter-Fluor, 24 h; series mostly up to 92.4 µM; activity change, negative = cytotoxicity: at the top concentration
In short: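 PXR-Luc HepG2, 2,000 cells/well, 5% charcoal-stripped FBS; 5hr settle; cpd 24hr, 37C/5% CO2; CellTiter-Fluor at 23hr, read 1hr later (fluorescence).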
% is scaled to controls: 0 for no effect and ±100 for the full control effect; potency is read from the fitted curve at half-maximal effect.

Row | SMILES | activity change, negative = cytotoxicity | Potency
1 | CC/C=C(\C)C=O | 2.06% | 
2 | O=C(NCc1ncc(C(F)(F)F)cc1Cl)c1c(Cl)cccc1Cl | -26% | 
3 | O=c1cc[nH]cc1 | 1.18% | 
4 | CCOc1nc(F)cc2nc(S(=O)(=O)Nc3c(Cl)cccc3C(=O)OC)nn12 | -12.6% | 
5 | Cn1ccnc1 | -1.79% | 
6 | CCCCCCCCCCCCS(=O)(=O)Cl | 2.87% [at 19 µM] | 
7 | CCN(CCC#N)c1ccc(N=Nc2ccc([N+](=O)[O-])cc2)cc1 | -19.6% | 
8 | CC(C)C(=O)C(C)C | -0.244% | 
9 | CCN(CC)c1ccc2c(c1)Oc1cc(N(CC)CC)ccc1C21OC(=O)c2ccccc21 |  | 4.22 µM (active)
10 | Cc1cc(Br)ccc1NC(=O)CCl |  | 54.5 µM (active)
11 | N#Cc1nc(Cl)c(Cl)c(Cl)c1Cl |  | 48.6 µM (active)
12 | [Cl][Eu]([Cl])[Cl] | 3.93% | 
13 | COc1cc(/C=C/C(=O)CC(=O)/C=C/c2ccc(O)c(OC)c2)ccc1O |  | 30.8 µM (active)
14 | N#CCCOCCC#N | 0.272% | 
15 | Nc1ccc(F)c([N+](=O)[O-])c1 | -12.9% | 
16 | CC(=O)CC(N)=O | -1.73% | 

Row | SMILES | activity change, negative = cytotoxicity | Potency
17 | Oc1ccc(C2(c3ccc(O)c(C4CCCCC4)c3)CCCCC2)cc1C1CCCCC1 |  | 19.3 µM (active)
18 | C=CC(=O)OCCOC1C2CCC1C1CC=CC12 (configuration not stated) | 5.4% [at 19 µM] | 
19 | CC(C=O)c1ccccc1 (configuration not stated) | 0.612% | 
20 | CCCC(C)C=O (configuration not stated) | 3.06% | 
21 | C=CC(=O)O[C@H]1C[C@@H]2CC[C@@]1(C)C2(C)C | -0.155% | 
22 | CCCCCCCCCCCCCCCCCCNC(=O)OC1CCN(C(=O)OC[C@H](COC(=O)N(Cc2cccc[n+]2CC)C(=O)c2ccccc2OC)OC)CC1 |  | 26.6 µM (active)
23 | C=C[Si](C)(C)Cl | 1.3% [at 8.39 µM] | 
24 | CCC(C)(C)c1ccc(CC(C)CN2C[C@@H](C)O[C@@H](C)C2)cc1 (some centres not stated) | -0.863% [at 42.5 µM] | 
25 | CN1CCN(c2ccccc2/C=C2\SCCN(c3ccc(Cl)c(Cl)c3)C2=O)CC1 |  | 27.3 µM (active)
26 | Cc1ccc2nc(-c3ccc(N)cc3)sc2c1S(=O)(=O)O | -2.79% [at 42.5 µM] | 
27 | O=[N+]([O-])c1ccc(CO)cc1 | 0.306% | 
28 | NC(=O)c1ccccc1Cl | 1.07% | 
29 | CC(CC(C)(C)C)CC(C)(C)CC(C)(C)C (configuration not stated) | 1.17% [at 42.5 µM] | 
30 | O=C(O)C[C@H](O)C[C@H](O)/C=C/c1c(C2CC2)nc2ccccc2c1-c1ccc(F)cc1 | -7.27% [at 19 µM] | 
31 | C=Cc1ccncc1 | 2.16% | 
32 | CCN(CC)c1ccc(N=Nc2ccccc2)cc1 |  | 27.3 µM (active)

— PubChem BioAssay (Tox21)
